The full list was thinned out, with hits kept by preference.
Sm TGR inh – blocks Schistosoma mansoni thioredoxin glutathione reductase; Q962Y6; purified TGR, DTNB reduction, TNB absorbance 405 nm; Potency, µM (titrated, usually from 114 µM), most hits filed as inhibitors; hit rate 3% among 360,000; AID 485364; also: nearly all actives have a fitted effect of over 60% in size
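First, TGR (20 nM dispensed) and NADPH were mixed with compound. Second, a 15 min room-temperature incubation followed. Third, further NADPH and then DTNB were added to start the reaction. Finally, TNB absorbance was monitored kinetically.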
FBPA Giardia inh – Giardia lamblia aldolase inhibition; hit rate 0.71% among 290,000; AID 2451; purified Giardia FBPA; Potency, µM (doses to about 59.6 µM), actives largely listed as inhibitors; A8B2U2; also: nearly all actives have a fitted effect of over 55% in size
Target sequence (A8B2U2 whole entry, looked up): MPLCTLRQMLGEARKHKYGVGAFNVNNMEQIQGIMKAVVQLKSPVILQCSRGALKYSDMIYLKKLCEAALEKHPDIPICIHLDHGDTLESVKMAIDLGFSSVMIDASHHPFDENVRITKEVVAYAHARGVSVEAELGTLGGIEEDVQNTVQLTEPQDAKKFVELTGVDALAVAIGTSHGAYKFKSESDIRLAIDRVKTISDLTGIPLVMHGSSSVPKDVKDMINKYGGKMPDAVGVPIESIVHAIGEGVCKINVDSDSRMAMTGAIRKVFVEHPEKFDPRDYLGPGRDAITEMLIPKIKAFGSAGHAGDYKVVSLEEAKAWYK
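Giardia FBPA (40 nM reagent) was preincubated 10 min at RT with compound (up to 57.5 uM final), then substrate plus GAPDH/TPI/NAD/arsenate coupling system with diaphorase/resazurin was added; resorufin fluorescence (525/598 nm) was read after 20 min.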
TbPYK inhibitor – blocks Trypanosoma brucei pyruvate kinase. Potency, µM (highest dose often 76.8 µM), hits mostly inhibitors. TbPYK enzyme, Kinase-Glo Plus ATP luminescence, 45 min. AID 624173. Q57TT1. hit rate 0.12% among 410,000; also: nearly all actives have a fitted effect of over 50% in size
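Luminescent Kinase-Glo Plus end-point after 45 min room-temperature reaction of T. brucei pyruvate kinase started with 130 uM ADP (final). Buffer TEA 50 mM pH 7.2 with KCl, MgCl2, BSA, Tween-20; titration-based qHTS with fitted concentration-effect curves.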
CHX counter – counter-screen for Shiga toxin inhibitors: cycloheximide protein synthesis inhibition; cell reporter, cycloheximide protein synthesis inhibition counterscreen; max response, %; hit rate 12% among 300,000; AID 2314; in the data active = max response mostly above about 13%, no sharp cut-off; inactive = mostly below about 14%; also: read at 38.3 µM for the half of the compounds with a filed dose
LmPK inh – inhibitors of Leishmania mexicana pyruvate kinase. Q27686. purified LmPK, Kinase-Glo ATP luminescence, 1 h. Potency, µM (series often up to 57.5 µM), hits mostly inhibitors. hit rate 0.37% among 290,000. AID 1721
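Pyruvate kinase activity monitored as ATP production (luciferase luminescence). Conditions: 0.1 nM enzyme, 0.5 mM PEP, 0.1 mM ADP, 1 h, RT; normalized against uninhibited and no-enzyme wells.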
Shiga toxin inh – inhibitors of Shiga toxin in Vero cells | Vero cells, Shiga toxin protein synthesis inhibition reporter | inhibition, % at 38.7 µM | hit rate 9.2% among 290,000; in the data active = inhibition mostly above about 28%, no sharp cut-off; inactive = mostly below about 43%
A number is an active result; . = inactive; ? = inconclusive; / = not tested or not shown; [ ] = dose if it differs, or a comment. Unless noted, calls follow the shape of the dose curve; as a rule, active = well fitted curve in the direction sought with a large enough effect; inconclusive = small, poorly fitted or top-dose-only effect, or another doubt; inactive = no such curve, though single readings can be large; an effect the other way counts as inactive or inconclusive.

SMILES | Sm TGR inh | FBPA Giardia inh | TbPYK inhibitor | CHX counter | LmPK inh | Shiga toxin inh
CC1(C)CC(=O)C(N=Nc2ccc(-c3ccccc3)cc2)=C(O)C1 | . | . | . | . | . | .
Clc1ccc(-c2nc(Cc3ccccc3Cl)no2)cc1 | . | . | . | . | . | .
O=C(c1ccccc1-c1nc(-c2ccccc2)no1)N1CCCC1 | . | . | . | 22.5 | . | 55.6
Cc1nn(-c2nc3ccccc3s2)c(C)c1Oc1ccccc1O | . | . | . | 31.9 | . | 71.9
O=C(NCCc1ccccc1)c1cc(-c2ccc(Cl)cc2)on1 | . | / | . | / | / | /
CN1CCN(c2ncc3c(n2)CCN(Cc2ccc(Br)s2)C3)CC1 | . | / | . | / | / | /
CCOC(=O)c1ccc(NCc2cccnc2)cc1 | . | . | . | 15.5 | . | .
CCn1c(SCC(=O)N/N=C/c2ccc(OC)c(OC)c2)nc2ccccc21 | . | . | . | . | . | .
COc1ccc(NC(=O)c2ccc3c(c2)N(C)CCS3)cc1 | . | . | . | 59 | . | 67
COc1ccc(-c2nc(CS(=O)CC(=O)NCCc3ccc(C)cc3)c(C)o2)cc1OC (stereo not given) | 40µM | / | . | . | . | .
O=C(Nc1cccc2cccnc12)C(Cl)(Cl)Cl | / | / | / | . | / | .
COc1ccc(C(=O)CC(=O)C(=O)Nc2ccccc2Cl)cc1 | . | . | . | . | . | .
O=C(Nc1ccc(NC(=O)c2ccncc2)cc1)c1ccncc1 | . | . | / | . | . | .
Cc1cc(C)nc(Nc2ccc(C)c([N+](=O)[O-])c2)n1 | . | . | . | 17 | . | 54
O=C(CCCc1nc2ccccc2s1)NCc1ccc(F)cc1 | . | . | . | . | . | .
CCCCC(=O)Nc1nnc(S(=O)(=O)N(C)Cc2ccc(Cl)cc2)s1 | . | / | .[15.4 µM] | / | / | /
COc1cc(Cl)c(C)cc1NC(=O)c1cc2ccc3cccnc3c2[nH]1 | . | / | . | / | / | /
CCC(Sc1nc2ccccc2c2nc(CCc3c(C)n[nH]c3C)nn12)C(=O)Nc1ccc(OC)cc1 (stereo not given) | . | / | . | / | / | /
CN(C)c1ccc(-c2ccnc3c2CC(C)(C(=O)Nc2ccccc2)O3)cc1 (stereo not given) | / | / | . | / | / | /
Cc1ccc2[nH]cc(CCNC(=O)Nc3ccccc3)c2c1 | . | . | . | 12.5 | . | .
COc1ccc(-c2cc3ccc(OC(C)C(=O)O)cc3oc2=O)cc1 (stereo not given) | . | . | . | 13.0 | . | .
Cc1ccc(-n2c(=O)[nH]c3cc(C(=O)NCCc4ccccc4)ccc3c2=O)cc1 | . | / | . | / | / | /
COc1ccccc1C(=O)NCCC(=O)NCCOc1ccc(C)cc1 | / | / | . | / | / | /
Cc1ccc(NC(=O)CC(=O)c2ccccc2)cc1C | . | . | . | 34.2 | . | 101.0
CCCc1[nH]nc2c1C(c1ccc(OCCN3CCOCC3)c(OC)c1)C(C#N)=C(N)O2 (stereo not given) | . | . | . | 49.3 | . | 54.2
SMILES | Sm TGR inh | FBPA Giardia inh | TbPYK inhibitor | CHX counter | LmPK inh | Shiga toxin inh
Cc1sc(NC(=S)NC(=O)c2ccco2)c(C#N)c1C | 4µM | ? | . | 15 | . | .
O=C(NCCO)c1ccc(Cl)c(Cl)c1 | . | . | . | . | . | .
Cc1ccc(Cc2cnc(NC(=O)C3CCCO3)s2)cc1 (stereo not given) | . | . | . | 34 | . | 138
Nc1ccn([C@@H]2O[C@H](CNCc3cc(Br)ccc3OCc3ccccc3)[C@@H](O)[C@H]2O)c(=O)n1 | / | / | . | / | / | /
O=C(N/N=C/c1ccccn1)c1cc(-c2ccc(Cl)cc2)nc2ccccc12 | . | . | . | . | . | .
O=C(NCCO)c1ccc2nc(-c3ccco3)c(-c3ccco3)nc2c1 | 1.8µM | ? | . | . | . | .
O=C(/C=C/c1ccc(O)c(O)c1)OCCc1ccccc1 | / | ? | . | 64 | / | 80
COc1ccc(-c2nc3c(c4c2C[C@H](c2ccccc2)OC4)CN(C(=O)Nc2cccc(C#N)c2)CC3)c(C)c1 | / | .[12.9 µM] | / | / | .[11.5 µM] | /
COCCCn1c(=N)c(C(=O)NCC2CCCO2)cc2c(=O)n3cc(C)ccc3nc21 (stereo not given) | . | / | . | / | / | /
COc1ccc(NC(=O)N2CCCc3ccccc32)cc1 | . | . | . | 18 | . | 122
CCOC(=O)c1c(-c2ccc(C)o2)csc1NC(=O)CSc1ncn[nH]1 | 20µM | . | ? | . | . | .
COC(=O)C(O)(c1ccc(NC(=O)c2ccccc2)cc1)C(F)(F)F (stereo not given) | . | . | . | 51.1 | . | 103.1
O=C(CC(C(=O)O)c1ccc(Cl)cc1)c1ccccc1 (stereo not given) | . | . | . | . | . | .
COc1ccccc1NC(=O)c1ccc2nsnc2c1 | . | . | . | 26 | . | 107
Cc1ccc(C)c(S(=O)(=O)N2CCN(C(=O)/C=C/c3ccco3)CC2)c1 | 4µM | / | . | / | / | /
Cc1ccc2nc(-c3ccc(NC(=O)COC(=O)c4ccc(Br)o4)cc3)sc2c1 | . | . | . | 26.6 | . | 81.3
COc1cc(NC(=O)CCc2c(C)nc3c(c(C)nn3-c3ccccc3)c2C)cc(OC)c1OC | . | / | . | / | / | /
CCC(=O)c1ccc2ncccc2c1 | . | . | . | 21.2 | . | 44.0
CCC(C)N(C(=O)COC(=O)CNC(=O)c1sc2ccccc2c1Cl)C1CCS(=O)(=O)C1 (stereo not given) | . | . | . | 46 | . | .
COC(=O)c1cccc(C#CC(NP(=O)(c2ccccc2)c2ccccc2)c2ccccc2)c1 (stereo not given) | 11.2µM | . | . | . | . | .
COc1ccc2[nH]c(C)c(CCNS(=O)(=O)c3cc(F)ccc3OC)c2c1 | . | / | . | / | / | /
CN1[C@@H]2CC(OC(=O)[C@H](CO)c3ccccc3)C[C@@H]1[C@H]1O[C@H]12 (stereo not given in full) | / | . | / | / | / | /
CCc1ccc(S(=O)(=O)c2nnn3c2nc(NC(C)C)c2cc(Cl)ccc23)cc1 | . | / | . | / | / | /
O=[N+]([O-])c1ccc(-c2cn3ccccc3n2)cc1 | / | / | . | / | / | /
CCOC(=O)c1ccc(NC(=O)N2CCN(C3CCCCC3)CC2)cc1 | . | . | . | . | . | .
SMILES | Sm TGR inh | FBPA Giardia inh | TbPYK inhibitor | CHX counter | LmPK inh | Shiga toxin inh
O=C(Nc1ccc(Cl)cc1)N(C1=NCCC1)c1ccc(OC(F)F)cc1 | . | . | . | 40.9 | . | 74.5
Cc1oc(-c2ccc(Cl)cc2)nc1CS(=O)CC(=O)NC(C)c1ccccc1 (stereo not given) | 8.9µM | / | . | . | . | .
COc1ccccc1N1CCN(c2ncnc3c2cnn3-c2cccc(Cl)c2)CC1 | . | / | . | / | / | /
CSCCNC(=O)c1ccc(OC2CCN(CCc3ccccc3)CC2)cc1 | . | . | . | 15 | . | .
COc1ccc(CNC(=O)c2ccc(C)cc2)cc1 | / | . | / | . | / | 39.2
Cc1ccc(NC(=O)CCc2c(C)nn(-c3ccc(N4CCCCC4)nn3)c2C)cc1C | . | . | . | 43 | . | 70
COc1cccc(C(=O)N/N=C/c2cn[nH]c2-c2ccc(OC)cc2OC)c1 | . | . | . | 17 | . | .
Cc1nc(N)sc1C(=O)N/N=C/c1c[nH]c2ccccc12 | . | . | . | 21 | . | .

Screening results: PubChem, National Center for Advancing Translational Sciences (NCATS)
